The campaign covered roughly 100,000 compounds. About 770 (0.77%) were called active. No stated cut-off is given here; in the data, active means inhibition above about 50%; inactive means the rest. Only a selection was taken, and actives are over-represented in it overall.
The compounds below were run against Gag-Pol polyprotein (Human immunodeficiency virus type 1 group M subtype B (isolate HXB2)) (UniProt P04585) (assay: RNase H inhibition, HIV 1 Gag Pol polyprotein, FRET biochemical assay, screening (AID 372)). Settings: HIV-1 RT RNase H, FRET RNA/DNA substrate fluorescence; at 10 µM; stronger effect = higher value.

SMILES	inhibition
Cc1ccc(N2C(=O)/C(=C/c3ccco3)C(=O)NC2=S)cc1	9% (inactive)
Cc1ccc(C(C)C)c(OCC(=O)N2CCN(c3ccc([N+](=O)[O-])cc3Cl)CC2)c1	21% (inactive)
Cc1ccc(C(=O)CSc2nc(N)c(C#N)c(-c3ccc(O)cc3)c2C#N)cc1	47% (inactive)
COc1ccc(/C=C/C(=O)N2c3ccc(C)cc3-c3c(ssc3=S)C2(C)C)cc1	20% (inactive)
Cc1cc(C)c2c(=O)[nH]c(SCC(=O)c3ccc(F)cc3)nc2n1	11% (inactive)
COC(=O)c1sc(NC(=O)C2CC3CCC2C3)c(C(N)=O)c1C (configuration not stated)	11% (inactive)
C/C(=N/Nc1cc(-c2ccccc2)nc(-c2ccccc2)n1)c1ccc(O)cc1	4% (inactive)
Clc1cccc(-c2nnc(-c3ccc4c(c3)OCO4)o2)c1	15% (inactive)
Cc1ccc(-c2n[nH]c(=S)n2N=Cc2ccc(Cl)c(Cl)c2)cc1	18% (inactive)
CC(=O)Oc1ccc(/C=C(/NC(=O)c2ccccc2)C(=O)NCCO)cc1	7% (inactive)
COc1ccccc1NC(=O)CN(c1ccc(Cl)cc1Cl)S(=O)(=O)c1ccccc1	13% (inactive)
CCOC(=O)c1c(NC(=O)Cc2cccs2)sc(C(=O)Nc2cc(C(F)(F)F)ccc2Cl)c1C	16% (inactive)
O=C(NCCOc1cccc2ccccc12)Nc1cc(F)c(F)cc1Cl	0% (inactive)
COc1ccc(C2CC(=O)C3=C(C2)Nc2ccccc2NC3c2cccc(Cl)c2Cl)cc1OC (configuration not stated)	16% (inactive)
O=C(Nc1ccc2oc(-c3ccccc3)nc2c1)c1ccc([N+](=O)[O-])o1	6% (inactive)
CC(C)(C)c1ccc(S(=O)(=O)Nc2ccc(-c3ccc(NS(=O)(=O)c4ccc(C(C)(C)C)cc4)c(Cl)c3)cc2Cl)cc1	23% (inactive)
CCN(CC)CCOc1c(C)cc(Cl)cc1Cl	0% (inactive)
CC(C)COc1ccc(C(=O)Nc2ccc3oc(-c4ccncc4)nc3c2)cc1	1% (inactive)
Cc1ccc(NC(=O)C(=NNc2ccccc2)C(=O)Nc2ccc(C)cc2)cc1	0% (inactive)
O=C(COc1ccccc1)Nc1ccccc1C(=O)Nc1ccc(C(=O)O)cc1	1% (inactive)
Cc1ccc(-n2c(/C=C/c3c(C)n(C)c4ccccc34)nc3ccccc3c2=O)cc1	0% (inactive)
COc1cc(OC)c(OC)cc1CN1CCN(Cc2ccccn2)CC1	5% (inactive)
CN1CCN(/N=C/c2ccc([N+](=O)[O-])s2)CC1	6% (inactive)
CC(c1ccccc1)N1C(=O)/C(=C/c2cccc([N+](=O)[O-])c2)SC1=S (configuration not stated)	11% (inactive)
O=C1NC(=O)N(Cc2ccco2)C(=O)/C1=C\c1ccc(-c2cccc(Cl)c2Cl)o1	46% (inactive)

SMILES	inhibition
Cc1cc(/C=N/O)c(C)n1-c1ccc(N(C)C)cc1	11% (inactive)
Cn1c(-c2ccccn2)nc2ccccc21	2% (inactive)
O=C(CSc1nnc(-c2ccccc2)n1-c1ccccc1)N/N=C/C=C/c1ccccc1	15% (inactive)
COc1cccc2cc(C(=O)O)c(=O)oc12	6% (inactive)
Cc1ccc(C(=O)NC(=S)Nc2ccc(Cl)cc2)cc1C	3% (inactive)
COc1ccc(OC)c(NC(=O)c2cnccn2)c1	6% (inactive)
COCCOC(=O)c1ccc(NC(=O)C(C)Oc2ccc(Cl)cc2C)cc1 (configuration not stated)	11% (inactive)
COc1ccc(C(=O)NC(=S)Nc2ccc(NC(=O)c3cc4ccccc4o3)c(OC)c2)cc1	7% (inactive)
N#C/C(=C\c1ccc(OC(=O)c2ccc(Br)cc2)cc1)C(=O)Nc1cccc(Cl)c1	55% (active)
C=C(C)COc1ccc2oc(-c3ccccc3)c(C(=O)OCC)c2c1	0% (inactive)
C/C(=C\c1cccc2ccccc12)[N+](=O)[O-]	53% (active)
CCN1C(=O)/C(=C\c2cc(OC)ccc2O)SC1=S	24% (inactive)
O=C(NC1CCCCC1)c1cccc(C(F)(F)F)c1	11% (inactive)
Cc1c(Cl)cccc1-c1ccc(C(=O)Nc2ccc3oc(-c4cccnc4)nc3c2)o1	42% (inactive)
CCOC(=O)C1=C(C)N=c2s/c(=C\c3ccc(O)c(OC)c3)c(=O)n2C1c1cc(OC)ccc1OC (configuration not stated)	0% (inactive)
Cc1ccc(NC(=O)c2cccc([N+](=O)[O-])c2)cc1C	1% (inactive)
O=C(/C=C/c1ccco1)Nc1ccc(C(=O)Nc2cccc(-c3nc4ccccc4o3)c2)cc1	55% (active)
Cc1cc(NC(=O)c2ccc(-c3ccc(Cl)cc3)o2)ccc1NC(=O)c1ccco1	11% (inactive)
CCOc1ccc(C(=O)Nc2cccc(NC(=O)c3ccccc3Cl)c2)cc1	8% (inactive)
CCOc1cc(C(=O)NCc2ccccc2OC)cc(OCC)c1OCC	2% (inactive)
O=C1c2cccc3c([N+](=O)[O-])ccc(c23)C(=O)N1c1ccc(O)cc1	13% (inactive)
O=C(N/N=C/c1ccncc1)c1cccc(I)c1	0% (inactive)
CCOC(=O)c1sc(NC(=O)c2ccc(Br)o2)c(C(N)=O)c1C	0% (inactive)
COc1ccc(C2CC(=O)N(CCCN(C)C)C2)cc1 (configuration not stated)	2% (inactive)
Nc1ncc(Cc2ccc(F)cc2)s1	6% (inactive)

SMILES	inhibition
COc1ccccc1/C=C1/SC(=NCc2ccccc2)N(Cc2ccccc2)C1=O	28% (inactive)
COc1ccc(C(=O)NC(NC(=O)c2ccc(OC)c(OC)c2)c2ccc(Br)cc2)cc1OC	6% (inactive)
Cc1csc(NC(=O)C2CC3CCC2C3)n1 (configuration not stated)	4% (inactive)
O=S(=O)(Nc1ccccc1C(F)(F)F)c1ccccc1	4% (inactive)
CC12CN3CC(C)(CN(C1)C3c1c[nH]c3ccccc13)C2=O (configuration not stated)	6% (inactive)
N#C/C(=C\c1ccc(O)c(O)c1)c1nc(-c2cccc([N+](=O)[O-])c2)cs1	60% (active)
CCOC(=O)C1=C(CC)OC(N)=C(C#N)C1c1cccs1 (configuration not stated)	30% (inactive)
Cc1ccc(-c2nc(N/N=C/c3ccccc3O)c3ccccc3n2)cc1	20% (inactive)
CCC(c1ccccc1)c1nnc(NC(=O)Nc2ccc(Cl)cc2Cl)s1 (configuration not stated)	12% (inactive)
Cc1ccc(C(=O)Nc2cc(-c3nc4ccccc4s3)ccc2Cl)cc1[N+](=O)[O-]	39% (inactive)
Cc1ccc2nc(-c3ccc(NC(=O)Cc4ccc(Cl)cc4)cc3)sc2c1	24% (inactive)
COc1ccc(C(=O)OCC(=O)c2ccc(Br)cc2)cc1OC	16% (inactive)
Cc1ccc2[nH]c(=O)c(C(=O)/C=C\c3ccccc3)c(-c3ccccc3)c2c1	45% (inactive)
N#C/C(=C\c1ccccc1)C(=O)Nc1ccccc1Br	9% (inactive)
CC1=NN(c2ccc(S(N)(=O)=O)cc2)C(=O)/C1=C\c1ccc(-c2ccc(Cl)c([N+](=O)[O-])c2)o1	80% (active)
CC(=O)C1C(=O)c2cc([N+](=O)[O-])ccc2C1=Nc1ccc(Br)cc1 (configuration not stated)	6% (inactive)
COc1cc(/C=N/N2C(=O)C3C4C=CC(C4)C3C2=O)cc(I)c1O (configuration not stated)	56% (active)
CCN(CC)S(=O)(=O)c1ccc(-c2ccc(S(=O)(=O)N(CC)CC)cc2)cc1	11% (inactive)
COc1cccc(NC(=O)Nc2nnc(-c3ccccc3I)s2)c1	0% (inactive)
COc1ccc(CN(CCC(c2ccccc2OC)C2CCOC(C)(C)C2)C(C)=O)cc1 (configuration not stated)	17% (inactive)
O=C(Cc1cccs1)Nc1ccc(/C=C/C(=O)c2ccccc2)cc1	8% (inactive)
O=C(/C=C/c1cccc([N+](=O)[O-])c1)Nc1ccc2oc(-c3ccccc3)nc2c1	31% (inactive)
O=C(Nc1ccc(-c2nc3cc(Cl)cc(Cl)c3o2)cc1)c1ccc2c(c1)OCCO2	58% (active)
COCCNC(=O)COc1ccc(Cl)cc1Br	14% (inactive)
O=C(NC(=S)Nc1cc(-c2nc3ccccc3s2)ccc1Cl)c1ccc(Cl)cc1	33% (inactive)

SMILES	inhibition
Cc1ccc(-c2cc(=O)c3cc(Cl)ccc3o2)cc1	5% (inactive)
Cc1ccc(-c2nc3ccccc3s2)cc1NC(=O)COc1ccc(Cl)cc1	69% (active)
Nc1cc(=O)[nH]c(SCC(=O)c2ccc(O)c(O)c2)n1	8% (inactive)
O=C1/C(=C\c2ccc(O)c(O)c2)SC(=S)N1c1cccc2ccccc12	72% (active)
COc1ccc(C)cc1NC(=O)C(=O)NCc1ccc(Cl)cc1	44% (inactive)
Cc1ccc([N+](=O)[O-])cc1NC(=O)C1CC1	0% (inactive)
COc1cccc(NC(=O)Nc2nnc(-c3ccccc3F)s2)c1	53% (active)
CC1=C(C(=O)OCC2CCCO2)C(c2cc3c(cc2[N+](=O)[O-])OCO3)C2=C(CCCC2=O)N1 (configuration not stated)	6% (inactive)
Cc1nc2ccccn2c1-c1csc(Nc2ccc([N+](=O)[O-])cc2)n1	14% (inactive)
C=CCNc1nc(-c2ccc(Cl)cc2)nc2ccccc12	8% (inactive)
COc1ccc(CC(=O)NNC(=O)c2ccc(Cl)cc2)cc1OC	9% (inactive)
O=C1NC(=S)S/C1=C\c1cccc(OS(=O)(=O)c2ccc([N+](=O)[O-])cc2)c1	57% (active)
CCOc1cc(C=C2C(=O)NC(=O)NC2=O)ccc1OCc1cccc2ccccc12	43% (inactive)
Cc1cc(NC(=O)c2ccc(I)cc2)ccc1NC(=O)c1ccccc1	50% (active)
COc1ccc(/C(N)=N/OC(=O)/C=C/c2ccccc2)cc1	15% (inactive)
O=C(Nc1ccc2nn(-c3ccc(F)cc3)nc2c1)c1ccc([N+](=O)[O-])cc1	16% (inactive)
O=C1OC(c2ccccc2)=C/C1=C/c1ccc(Cl)cc1	7% (inactive)
Cc1ccc(NC(=O)C(=O)N/N=C/c2cccc(Cl)c2)cc1	1% (inactive)
COc1cc(C(=O)Nc2ccc(Cc3ccncc3)cc2)cc(OC)c1OC	56% (active)
CS(=O)(=O)N(CC(=O)Nc1cccc2ccccc12)c1cccc(Cl)c1	10% (inactive)
CCOC(=O)C(=Cc1ccc(OCc2ccc([N+](=O)[O-])cc2)c(OC)c1)C(=O)OCC	59% (active)
COc1ccc(OC)c(CNCc2ccc3c(c2)OCO3)c1	6% (inactive)
